Laboratory results: PubChem BioAssay (NCATS)
Unmarked numbers belong to inactive results. Unless noted, the call rests on the fitted dose curve.

Each molecule was assayed against DNA polymerase III PolC-type (Bacillus subtilis (strain 168)) (UniProt P13267) (assay: qHTS Validation Assay for the Inhibitors of DNA Replication in Gram-Positive Bacteria (AID 485295; active means well fitted inhibition curve with a large enough effect;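 further: reconstituted holoenzyme with PolC plus beta clamp SSB and primase; PicoGreen fluorescence of double-stranded DNA made on primed circular M13 template; 0% = DMSO wells and -100% = EDTA-quenched background wells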)). Conditions: Gram-positive bacterial DNA replication assay; series mostly up to 57.1 µM; activity change, negative = inhibition: at the top concentration.
DNA polymerase III PolC-type (Bacillus subtilis (strain 168)), sequence (P13267 whole entry, looked up): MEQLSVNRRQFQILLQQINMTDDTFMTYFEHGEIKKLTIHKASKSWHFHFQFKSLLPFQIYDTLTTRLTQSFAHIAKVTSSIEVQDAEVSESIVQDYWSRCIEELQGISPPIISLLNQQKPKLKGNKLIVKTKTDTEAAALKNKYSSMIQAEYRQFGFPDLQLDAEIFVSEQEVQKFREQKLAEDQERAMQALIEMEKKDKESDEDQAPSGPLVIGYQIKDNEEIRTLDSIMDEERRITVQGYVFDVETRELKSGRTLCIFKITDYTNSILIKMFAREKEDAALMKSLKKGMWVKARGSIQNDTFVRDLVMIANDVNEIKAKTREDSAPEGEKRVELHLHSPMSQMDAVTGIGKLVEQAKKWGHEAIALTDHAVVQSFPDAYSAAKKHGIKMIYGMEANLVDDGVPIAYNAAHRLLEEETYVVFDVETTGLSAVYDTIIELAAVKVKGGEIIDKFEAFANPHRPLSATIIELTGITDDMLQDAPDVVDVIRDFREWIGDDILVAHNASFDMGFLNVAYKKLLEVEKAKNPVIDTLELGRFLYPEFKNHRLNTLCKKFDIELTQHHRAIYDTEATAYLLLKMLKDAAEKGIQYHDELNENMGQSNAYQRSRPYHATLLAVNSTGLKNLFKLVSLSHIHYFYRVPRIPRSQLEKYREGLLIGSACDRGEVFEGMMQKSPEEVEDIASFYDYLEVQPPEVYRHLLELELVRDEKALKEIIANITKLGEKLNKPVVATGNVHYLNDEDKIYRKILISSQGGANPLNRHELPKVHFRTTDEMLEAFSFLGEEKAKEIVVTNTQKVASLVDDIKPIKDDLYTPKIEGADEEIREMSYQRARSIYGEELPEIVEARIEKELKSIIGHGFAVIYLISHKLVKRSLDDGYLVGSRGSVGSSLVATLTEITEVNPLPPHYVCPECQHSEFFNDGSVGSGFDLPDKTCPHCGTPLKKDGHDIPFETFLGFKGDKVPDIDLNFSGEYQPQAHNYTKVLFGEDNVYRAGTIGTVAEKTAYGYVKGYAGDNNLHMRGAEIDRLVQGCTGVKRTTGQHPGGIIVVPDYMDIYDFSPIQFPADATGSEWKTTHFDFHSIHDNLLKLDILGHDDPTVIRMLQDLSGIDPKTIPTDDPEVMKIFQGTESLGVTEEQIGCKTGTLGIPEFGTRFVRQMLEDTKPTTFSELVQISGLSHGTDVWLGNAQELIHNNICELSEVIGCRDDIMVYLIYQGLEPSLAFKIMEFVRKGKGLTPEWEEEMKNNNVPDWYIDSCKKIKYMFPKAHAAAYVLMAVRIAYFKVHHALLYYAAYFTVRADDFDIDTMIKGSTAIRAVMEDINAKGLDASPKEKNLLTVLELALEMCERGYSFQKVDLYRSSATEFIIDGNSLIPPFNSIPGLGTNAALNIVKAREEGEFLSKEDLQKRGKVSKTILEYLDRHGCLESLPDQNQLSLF
Procedure, shortened: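 Double-stranded DNA product detected by PicoGreen fluorescence after EDTA quench. Compound incubated with B. subtilis holoenzyme (PolC, beta subunit, SSB, primase) before substrate addition; primed replication of M13Gori with dNTPs and NTPs at room temperature; DMSO defines 0% inhibition.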

| SMILES | activity change, negative = inhibition [%] |
| --- | --- |
| CCN1/C(=C/C(C)=O)Sc2ccc(OC)cc21 | 3.3 |
| CN1CCc2ccccc2Cc2[nH]c3ccccc3c2CC1 | 1.16 |
| COc1ccccc1CNCCCCCCNCCCCCCCCNCCCCCCNCc1ccccc1OC | -3.52 |
| COC1=C(OC)C(=O)c2ccccc2C1=O | -5.18 |
| c1cnc2c(c1)ccc1cccnc12 | 0.326 |
| Oc1cc(O)cc(/C=C/c2ccc(O)c(O)c2)c1 | -21.9 |
| O=C(O)[C@@H]1C[C@H](C(=O)O)N1 | -5.66 |
| CCCN(CC1CC1)c1nc(C)nc(Nc2c(Cl)cc(Cl)cc2Cl)c1Cl | 1.12 |
| COc1ccc(NC(=O)/C=C/c2ccc(Cl)cc2)cc1 | -2.02 |

Each molecule was assayed against Tumor susceptibility gene 101 protein (Homo sapiens) (UniProt Q99816) (assay: qHTS Validation Assay for Iinhibitors of HIV-1 Budding by Blocking the Interaction of PTAP/TSG101 (AID 485342; further: 0% is about no effect)). Conditions: TSG101-PTAP binding, fluorescence polarization, 4-point titration; series mostly up to 115 µM; fluorescence change: at the top concentration.
Tumor susceptibility gene 101 protein (Homo sapiens), sequence (Q99816 whole entry, looked up, the tested form may be a part): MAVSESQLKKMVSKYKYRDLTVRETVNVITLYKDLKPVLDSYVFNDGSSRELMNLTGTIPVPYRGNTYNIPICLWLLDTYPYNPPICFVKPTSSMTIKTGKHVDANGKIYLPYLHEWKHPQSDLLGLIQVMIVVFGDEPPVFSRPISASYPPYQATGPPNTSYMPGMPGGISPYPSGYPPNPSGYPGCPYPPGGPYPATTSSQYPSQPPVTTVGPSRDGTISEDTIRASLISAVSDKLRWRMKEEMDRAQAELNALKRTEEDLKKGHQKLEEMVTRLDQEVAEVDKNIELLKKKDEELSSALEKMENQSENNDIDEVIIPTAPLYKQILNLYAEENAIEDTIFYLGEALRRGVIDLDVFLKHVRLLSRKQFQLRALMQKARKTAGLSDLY
Procedure, shortened: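 Fluorescence polarization of 50 nM FITC-PTAP peptide bound to 10 uM Tsg101 binding domain was read after 20 min room-temperature incubation with compounds, in 10 mM HEPES pH 7.5, 0.15 M NaCl, 0.01% Tween 20.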

| SMILES | fluorescence change [%] |
| --- | --- |
| CC(C)NCC(O)COc1cccc2ccccc12 (centres undefined) | 2.94 |
| COc1ccccc1N1CCN(CCCCNS(=O)(=O)c2cccc3c(N(C)C)cccc23)CC1 | 0.255 |
| O=C1NC(O)=NC1(c1ccccc1)c1ccccc1 | -0.931 |
| O=C(Nc1cccc(C(=O)Nc2ccc(S(=O)(=O)O)c3cc(S(=O)(=O)O)cc(S(=O)(=O)O)c23)c1)Nc1cccc(C(=O)Nc2ccc(S(=O)(=O)O)c3cc(S(=O)(=O)O)cc(S(=O)(=O)O)c23)c1 | 4.3 |
| COc1cccc(OC)c1OCCNCC1COc2ccccc2O1 (centres undefined) | -1.31 |
| CN=c1nc(-c2ccccc2)n(-c2ccccc2)s1 | 1.43 |
| CC(C)NC[C@H](O)COc1cccc2[nH]ccc12 | 1.14 |
| Cc1ccccc1CNc1ncnc2c1ncn2C1OC(CO)C(O)C1O (centres undefined) | 3.22 |
| NC(CCCP(=O)(O)O)C(=O)O (centres undefined) | 2.5 |
| O=c1[nH]c2cc(Cl)c(Cl)cc2[nH]c1=O | 2.54 |
| Fc1cccc(/C=N/N=C/c2cccc(F)c2)c1 | -6.11 |
| O=C(/C=C/c1ccc(O)cc1)c1ccc(O)cc1O | 2.07 |
| COc1ccc(/C=C/C(=O)Nc2ccccc2C(=O)O)cc1OC | 4.25 |
| CN1CCc2cc(NC(=O)Nc3cccnc3)ccc21 | 2 |
| CN(C)C(N)=NCCC[C@H](N)C(=O)O | 1.86 |
| O=C(O)CCCC[C@@H]1CCSS1 | -0.554 |
| O=C(O)/C=C/C(O)c1ccc(Cl)cc1 (centres undefined) | -0.64 |
| CC(C)Cc1ccc([C@H](C)C(=O)O)cc1 | 0.0844 |
| CC12C(=O)OC(=O)C1(C)C1CCC2O1 (centres undefined) | -2.41 |
| CCCCN1CCC(n2c(=O)[nH]c3ccccc32)CC1 | 3.72 |
| CC(C)(C)c1ccc(S(=O)(=O)/C=C/C#N)cc1 | 2.12 |
| Cc1cc(NC(=O)Nc2ccc3c(ccn3C)c2)sn1 | -11.1 |
| CCN1/C(=C/C(C)=O)Sc2ccc(OC)cc21 | -5.83 |
| CN1CCc2ccccc2Cc2[nH]c3ccccc3c2CC1 | 26.2 |
| COc1ccccc1CNCCCCCCNCCCCCCCCNCCCCCCNCc1ccccc1OC | 0.82 |
| COC1=C(OC)C(=O)c2ccccc2C1=O | 2.21 |
| CN1CCc2cc(O)c(O)cc2C(c2ccccc2)C1 (centres undefined) | 3.81 |
| Oc1cc(O)cc(/C=C/c2ccc(O)c(O)c2)c1 | -4.18 |
| O=C(O)[C@@H]1C[C@H](C(=O)O)N1 | -5.17 |
| CCCN(CC1CC1)c1nc(C)nc(Nc2c(Cl)cc(Cl)cc2Cl)c1Cl | -4.94 |
